Test results published in PubChem BioAssay AID1159580 (chemical genetic matrix, 2015).
The whole screen tested about 5,500 compounds, of which about 2,000 (36%) were called active. Not shown: some 18% with an inconclusive outcome. No stated cut-off is given here; in the data, active means normalized growth mostly below about 0.91 (no sharp cut-off); inconclusive means no clear call, values can overlap the other calls; inactive means mostly above about 0.92. The list shows a part of the results.

Assay: chemical genetic growth profiling, strain panel (AID 1159580);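 further: tested at 20 µM; growth read once vehicle control cultures reached saturation at 30 °C; 1 = growth at the plate median or of vehicle wells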
Conditions: S. cerevisiae deletion strains, growth OD

Measured: normalized growth

COC(=O)CCCOc1ccc(Cl)cc1Cl
inactive: locus YAL013W, strain DEP1, stronger effect = lower value 0.986 | locus YAL021C, strain ccr4, stronger effect = lower value 0.988 | locus YAL026C, strain drs2, stronger effect = lower value 0.966 | locus YAL030W, strain snc1, stronger effect = lower value 0.968 | locus YBL061C, strain skt5, stronger effect = lower value 0.952 | locus YBR009C, strain hhf1, stronger effect = lower value 0.955 | locus YBR021W, strain FUR4, stronger effect = lower value 0.931 | locus YBR023C, strain chs3, stronger effect = lower value 0.96 | locus YBR171W, strain sec66, stronger effect = lower value 0.916 | locus YBR229C, strain ROT2, stronger effect = lower value 0.993 | locus YBR231C, strain swc5, stronger effect = lower value 0.964 | locus YBR279W, strain paf1, stronger effect = lower value 0.961 | locus YCL011C, strain gbp2, stronger effect = lower value 0.967 | locus YCL016C, strain dcc1, stronger effect = lower value 0.959 | locus YCL029C, strain bik1, stronger effect = lower value 1 | locus YCL061C, strain MRC1, stronger effect = lower value 0.953 | locus YCL069W, strain vba3, stronger effect = lower value 0.962 | locus YCR088W, strain abp1, stronger effect = lower value 0.955 | locus YDL005C, strain med2, stronger effect = lower value 0.958 | locus YDL035C, strain GPR1, stronger effect = lower value 1 | locus YDL040C, strain nat1, stronger effect = lower value 0.954 | locus YDL074C, strain BRE1, stronger effect = lower value 0.999 | locus YDL101C, strain DUN1, stronger effect = lower value 1.02 | locus YDL134C, strain PPH21, stronger effect = lower value 0.998 | locus YDL185W, strain tfp1, stronger effect = lower value 0.988 | locus YDL192W, strain arf1, stronger effect = lower value 0.996 | locus YDR001C, strain nth1, stronger effect = lower value 0.967 | locus YDR069C, strain doa4, stronger effect = lower value 0.967 | locus YDR101C, strain arx1, stronger effect = lower value 0.987 | locus YDR137W, strain rgp1, stronger effect = lower value 0.899 | locus YDR150W, strain NUM1, stronger effect = lower value 0.989 | locus YDR159W, strain sac3, stronger effect = lower value 0.956 | locus YDR162C, strain NBP2, stronger effect = lower value 0.991 | locus YDR195W, strain ref2 0.972 | locus YDR297W, strain sur2, stronger effect = lower value 0.961 | locus YDR318W, strain mcm21, stronger effect = lower value 0.993 | locus YDR334W, strain swr1, stronger effect = lower value 0.974 | locus YDR335W, strain msn5, stronger effect = lower value 0.968 | locus YDR388W, stronger effect = lower value 0.992 | locus YDR392W, strain spt3, stronger effect = lower value 0.902 | locus YDR502C, strain sam2, stronger effect = lower value 0.995 | locus YEL003W, strain gim4, stronger effect = lower value 0.966 | locus YEL037C, strain rad23, stronger effect = lower value 0.968 | locus YEL061C, strain CIN8 (second series), stronger effect = lower value 0.961 | locus YEL061C, strain CIN8, stronger effect = lower value 0.985 | locus YER015W, strain faa2, stronger effect = lower value 0.959 | locus YER016W, strain bim1, stronger effect = lower value 0.964 | locus YER110C, stronger effect = lower value 0.995 | locus YER111C, strain swi4, stronger effect = lower value 0.956 | locus YER155C, strain BEM2 (second series), stronger effect = lower value 0.922 | locus YER155C, strain BEM2, stronger effect = lower value 0.984 | locus YER167W, strain BCK2, stronger effect = lower value 1 | locus YFR010W, strain ubp6, stronger effect = lower value 0.974 | locus YGL078C, strain dbp3, stronger effect = lower value 0.983 | locus YGL086W, strain mad1, stronger effect = lower value 0.991 | locus YGL167C, strain pmr1, stronger effect = lower value 0.953 | locus YGL173C, strain kem1, stronger effect = lower value 0.948 | locus YGL227W, strain vid30, stronger effect = lower value 0.95 | locus YGL240W, strain doc1, stronger effect = lower value 0.949 | locus YGL248W, strain PDE1, stronger effect = lower value 1 | locus YGL253W, strain hxk2, stronger effect = lower value 0.965 | locus YGR078C, strain PAC10, stronger effect = lower value 0.991 | locus YGR135W, strain pre9, stronger effect = lower value 0.994 | locus YGR229C, strain SMI1, stronger effect = lower value 0.994 | locus YGR252W, strain gcn5, stronger effect = lower value 0.977 | locus YHR013C, strain ard1, stronger effect = lower value 0.958 | locus YHR027C, strain rpn1, stronger effect = lower value 0.975 | locus YHR030C, strain SLT2, stronger effect = lower value 0.994 | locus YHR079C, strain IRE1 (second series), stronger effect = lower value 1 | locus YHR094C, strain hxt1, stronger effect = lower value 0.985 | locus YHR129C, strain ARP1, stronger effect = lower value 0.994 | locus YHR142W, strain chs7, stronger effect = lower value 0.965 | locus YHR200W, strain rpn10, stronger effect = lower value 0.996 | locus YIL066C, strain RNR3, stronger effect = lower value 0.993 | locus YIL073C, strain SPO22, stronger effect = lower value 1.07 | locus YIL125W, strain kgd1, stronger effect = lower value 0.983 | locus YIR030C, strain dcg1, stronger effect = lower value 0.994 | locus YJL092W, strain hpr5, stronger effect = lower value 0.957 | locus YJL095W, strain BCK1 (second series), stronger effect = lower value 0.955 | locus YJL095W, strain BCK1, stronger effect = lower value 0.942 | locus YJL115W, strain asf1, stronger effect = lower value 0.967 | locus YJL129C, strain trk1, stronger effect = lower value 0.931 | locus YJL134W, strain LCB3, stronger effect = lower value 0.995 | locus YJL154C, strain vps35, stronger effect = lower value 0.971 | locus YJL164C, strain tpk1, stronger effect = lower value 0.964 | locus YJL166W, strain qcr8, stronger effect = lower value 0.955 | locus YJL168C, strain set2, stronger effect = lower value 1.01 | locus YJL187C, strain SWE1 (second series), stronger effect = lower value 1 | locus YJL187C, strain SWE1, stronger effect = lower value 0.973
